In PubChem BioAssay:
Calls of active or inactive are those of the source. Cut-off read from the data, not from the text of the source: active = fold change permeability below about 0.7 or above about 1.3; inactive = in between.

Experiment: modulators of brain endothelial barrier permeability, primary screen, cell-based, FITC-avidin fluorescence, HTS (AID 1963498); note: test concentration not given here
Details: actives lie on both sides

Fold change permeability, inactive:
COc1cc(N2CCN(C)CC2)ccc1Nc1nccc(-c2cn(C)c3cnccc23)n1 1.2
Cc1ccc(O)c(N=Nc2ccccc2)n1 1.2
Cc1ccc(C(=O)Nc2cnc(N3CCC(C(N)=O)(N4CCCCC4)CC3)c(C(=O)O)c2)cc1 1
O=S(=O)(c1cccc2c(I)cccc12)N1CCCNCC1 0.9
C[C@]12CC[C@@H]3c4ccc(O)cc4CC[C@H]3[C@@H]1[C@@H](O)[C@@H](O)[C@@H]2O 0.8
COC(=O)c1c(C)[nH]c(C)c1C(=O)c1ccccc1Cc1ccccc1 1.2
CCCCCCCCCCCCCCCCCCOP(=O)([O-])OC1CC[N+](C)(C)CC1 0.9
NCCCC(N)(C(=O)O)C(F)F (centres undefined) 0.8
Cn1c(=O)c2[nH]c(-c3ccc(S(=O)(=O)O)cc3)nc2n(C)c1=O 1
Nc1ccc(S(=O)(=O)Nc2ccnn2-c2ccccc2)cc1 1.2
CN(C(=O)CCCOc1ccc2[nH]c(=O)ccc2c1)C1CCCCC1 0.9
NC(=O)c1cn(Cc2c(F)cccc2F)nn1 0.9
Nc1nc2c(c(=O)[nH]1)C[C@@H](CCc1ccc(C(=O)N[C@@H](CCC(=O)O)C(=O)O)cc1)CN2 0.9
COc1ccccc1N1CCN(CCCCN2C(=O)c3ccccc3C2=O)CC1 0.9
COc1ccc(S(=O)(=O)N(CC(=O)NO)CC(C)C)cc1 1.1
COc1cc(CC(=O)O)ccc1O 1.1
CN1CCN(CCCN2c3ccccc3Sc3ccc(Cl)cc32)CC1 1
CCCCCCCCCC[Si](C)(C)CCC(=O)NC(Cc1ccc(C)cc1)c1ccccc1 (centres undefined) 0.8
[Li+] 1
NC(N)=NCc1cccc(I)c1 0.9
CS(=O)(=O)c1ccc(C2=C(c3ccccc3)C(=O)OC2)cc1 0.8
CC1=C(C(=O)Nc2ccc3[nH]ncc3c2)C(c2ccc(F)cc2)NC(=O)N1 (centres undefined) 1.2
CC(C)C(=O)Nc1n[nH]c2cc(-c3cccc(NS(=O)(=O)C4CC4)c3)ccc12 1.2
CC(=O)N[C@@H](Cc1c[nH]c2ccccc12)C(=O)OCc1cc(C(F)(F)F)cc(C(F)(F)F)c1 0.9
CN(C)CC/C=C1/c2ccccc2Sc2ccc(Cl)cc21 1.1
NCC(O)C1CCCCCCC1 (centres undefined) 1
O=c1c(O)c(-c2ccc(O)c(O)c2)oc2cc(O)cc(O)c12 0.9

Fold change permeability, active:
CC(Nc1nc(N2CCNCC2)nc2ccccc12)c1ccccc1 (centres undefined) 2.4
CC(C)[C@H]1c2ccc(F)cc2CC[C@@]1(CCN(C)CCCc1nc2ccccc2[nH]1)OC(=O)C1CC1 1.3
O=C1N/C(=N/S(=O)(=O)c2cccc3ccccc23)S/C1=C\c1ccc(Br)cc1 1.3
COc1cc2nc(N3CCN(C(=O)C4COc5ccccc5O4)CC3)nc(N)c2cc1OC (centres undefined) 1.4
O=C1Cc2c([nH]c3ccc(Br)cc23)-c2ccccc2N1 0.7
CCCCCCCCCCCC(=O)c1c(O)c(C(=O)CCCCCCCCCCC)c(O)c(C2CC(c3ccc(O)cc3)Oc3cc(O)ccc32)c1O (centres undefined) 1.4
COc1cccc(OC)c1OCCNCC1COc2ccccc2O1 (centres undefined) 1.3
CCCCCN(CCCCC)C(=O)C(CCC(=O)O)NC(=O)c1ccc(Cl)c(Cl)c1 (centres undefined) 1.4
Nc1ncnc2c1c(-c1ccc(Oc3ccccc3)cc1)cn2C1CCCC1 1.6
Cc1ccc(C(=O)Nc2ccc(S(=O)(=O)O)c3cc(S(=O)(=O)O)cc(S(=O)(=O)O)c23)cc1NC(=O)c1cccc(NC(=O)Nc2cccc(C(=O)Nc3cc(C(=O)Nc4ccc(S(=O)(=O)O)c5cc(S(=O)(=O)O)cc(S(=O)(=O)O)c45)ccc3C)c2)c1 1.3
CC(=O)NNC(=O)N1Cc2ccccc2Oc2ccc(Cl)cc21 0.7
NS(=O)(=O)C#Cc1ccccc1 1.8
